{"source": "PubChem BioAssay"}
{"target": "Torsin-1A-interacting protein 1 (Homo sapiens) (UniProt Q5JTV8)", "sequence (Q5JTV8 whole entry, looked up)": "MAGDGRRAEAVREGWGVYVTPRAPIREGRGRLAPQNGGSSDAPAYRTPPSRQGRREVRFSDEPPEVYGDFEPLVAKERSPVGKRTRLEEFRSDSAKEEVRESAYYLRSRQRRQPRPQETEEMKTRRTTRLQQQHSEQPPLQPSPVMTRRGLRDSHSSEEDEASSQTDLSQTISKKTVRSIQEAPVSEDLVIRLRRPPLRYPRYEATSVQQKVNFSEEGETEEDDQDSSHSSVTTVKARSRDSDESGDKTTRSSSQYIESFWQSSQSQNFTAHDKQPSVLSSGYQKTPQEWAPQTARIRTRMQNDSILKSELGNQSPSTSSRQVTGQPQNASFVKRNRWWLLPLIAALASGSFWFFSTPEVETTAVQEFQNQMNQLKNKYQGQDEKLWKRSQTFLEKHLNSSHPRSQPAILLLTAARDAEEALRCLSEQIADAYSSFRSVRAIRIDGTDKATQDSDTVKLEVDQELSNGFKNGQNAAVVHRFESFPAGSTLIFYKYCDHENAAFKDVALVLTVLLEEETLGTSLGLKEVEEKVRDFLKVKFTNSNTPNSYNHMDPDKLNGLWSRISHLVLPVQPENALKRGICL", "experiment": "compound microarray binding of lysate hLAP1 – cell lysate, small-molecule microarray, COS7 lysate, 635/667 nm fluorescence, primary screen (AID 1116)", "conditions": "635 nm fluorescence, higher = more signal"}
{"smiles": "CC(C)CN1C(=O)[C@@]2(c3ccc([N+](=O)[O-])cc3)CC(=O)N(CC34CC5CC(CC(C5)C3)C4)[C@@H]2c2ccc(CO)cc21", "composite z-score": -1.09}
{"smiles": "C=C(CCCC)/C(=C/C[C@@H](OC(C)=O)c1ccc(CO)o1)c1cc(C(=O)OC)ccc1OC", "composite z-score": 0.886}
{"smiles": "COC(=O)C1(Cc2ccccc2)C=C2C(=C(C(C)C)C(=O)C2C)CN1", "note": "(configuration not stated)", "composite z-score": 1.73}
{"smiles": "COc1ccc([Si](C)(C)[C@@H]2[C@@H](CCO)O[C@]3(C(=O)N(Cc4cccc(N5C(=O)c6cccc7cccc5c67)c4)c4ccccc43)[C@H]2C)cc1", "composite z-score": 0.0561}
{"smiles": "C=CCC(OC(C)=O)[C@@H]1[C@@H](N(Cc2cc3ccccc3o2)C(=O)Cc2ccc(F)cc2)c2cc(OCCCO)ccc2N1C(=O)c1ccc2ccccc2n1", "note": "(some centres not stated)", "composite z-score": -0.103}
{"smiles": "C=CCOC(=O)[C@@H]1[C@H]2C(=O)O[C@H](c3ccccc3)[C@H](c3ccccc3)N2[C@H](c2ccc(OCCOC(=O)[C@H]3C[C@H]4C(=O)N[C@@H](CCCC[N+](C)(C)C)C(=O)N4[C@H]3c3ccc(O)cc3)cc2)[C@@]12C(=O)Nc1ccc(I)cc12", "composite z-score": 1.49}
{"smiles": "[N-]=[N+]=Nc1ccccc1[C@@H]1OC(c2ccc(OCCCO)cc2)=N[C@]1(CCS(=O)(=O)c1ccccc1)C(=O)NCCN1CCOCC1", "composite z-score": 1.26}
{"target": "Alpha-bungarotoxin (Bungarus multicinctus) (UniProt P60615)", "sequence (P60615 whole entry, looked up)": "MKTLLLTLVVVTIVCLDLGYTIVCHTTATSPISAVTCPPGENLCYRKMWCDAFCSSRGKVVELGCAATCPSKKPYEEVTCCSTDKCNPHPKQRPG", "experiment": "compounds binding labelled alpha-BTX control protein – biochemical, small-molecule microarray, Alexa647 label, 635/667 nm fluorescence, artefact control for SMM control protein annotation, profiling panel (AID 1117)", "conditions": "alpha-BTX-A647 binding fluorescence, higher = more signal"}
{"smiles": "CC(C)(C)OC(=O)CC[C@]1(C(=O)NCCN2CCOCC2)N=C(c2ccc(OCCCO)cc2)O[C@H]1c1ccccc1", "composite z-score": 1.57}
{"smiles": "C=CC[C@@]12N=C(c3ccc(OCCCO)cc3)O[C@@H]1c1ccccc1N(CCS(=O)(=O)c1ccccc1)C2=O", "composite z-score": 0.448}
{"smiles": "CCOC(=O)C[C@H]1[C@H](OC(=O)c2ccccc2-c2ccccc2)[C@@H](NC(=O)CC(C)C)c2cc(OCCCO)ccc2N1C(=O)c1ccc2ccccc2n1", "composite z-score": 0.719}
{"smiles": "COc1ccc(C(O)C2C=CC3C(=O)N(c4ccccc4)C(=O)C3N2Nc2ccccc2)cc1OCc1ccccc1", "note": "(configuration not stated)", "composite z-score": 1.4}
{"smiles": "NCCCCCNC(=O)[C@@H]1C[C@@H]2C(=O)N[C@@H](CCCCN)C(=O)N2[C@@H]1c1cccc(OCCO)c1", "composite z-score": -0.066}
{"smiles": "CCCCC(CC)C(O)C1C=CC2C(=O)N(c3ccccc3)C(=O)C2N1Nc1ccc([N+](=O)[O-])cc1", "note": "(configuration not stated)", "composite z-score": 1.27}
{"smiles": "CC(C)(C)OC(=O)CC[C@]1(C(=O)O)N=C(c2ccc(OCCCO)cc2)O[C@H]1c1ccccc1CN=[N+]=[N-]", "composite z-score": -0.489}
{"smiles": "C=C(/C(=C/C[C@@H](OC(=O)c1ccncc1)c1ccccc1OCCO)c1cc(C(=O)OC)ccc1OC)C(C)C", "composite z-score": 0.255}
{"smiles": "O=C1O[C@@H](c2ccccc2)[C@@H](c2ccccc2)N2[C@@H](c3ccccc3OCCO)[C@]3(C(=O)Nc4ccccc43)[C@@H](C(=O)NC[C@H](O)c3ccccc3)[C@H]12", "composite z-score": -0.327}
{"smiles": "COCCOC(=O)N1C(=O)[C@@]2(c3cc(C#CC4(O)CCCCCC4)ccc31)[C@H](c1ccccc1OCCO)N1[C@H](c3ccccc3)[C@H](c3ccccc3)OC(=O)[C@H]1[C@@H]2C(N)=O", "composite z-score": 1.72}
{"smiles": "O=c1cccc(-c2cccc(Cl)c2)o1", "composite z-score": 0.0698}
{"smiles": "COCCOC(=O)N1C(=O)[C@@]2(c3cc(C#CC4=CCCCC4)ccc31)[C@H](C(=O)N1CCN(c3ncccn3)CC1)[C@H]1C(=O)O[C@H](c3ccccc3)[C@H](c3ccccc3)N1[C@@H]2c1ccc(O)cc1", "composite z-score": 1.45}
{"smiles": "COCC(=C=CC[C@H](O)c1ccc(OCCO)cc1)C[C@H](O)COCc1ccccc1", "composite z-score": 0.439}
{"smiles": "C=C[C@@H](COC(C)=O)NS(=O)(=O)c1ccc(Br)cc1", "composite z-score": 0.225}
{"smiles": "O=C1C2C=CC(C(O)c3cc(C(F)(F)F)cc(C(F)(F)F)c3)N(Nc3ccc([N+](=O)[O-])cc3)C2C(=O)N1c1ccccc1", "note": "(configuration not stated)", "composite z-score": 1.59}
{"smiles": "CC(=O)NCCCC[C@@H]1NC(=O)[C@@H]2C[C@H](C(=O)O)[C@H](c3ccc(O)cc3)N2C1=O", "composite z-score": -0.371}
{"smiles": "COCCOC(=O)N1C(=O)[C@@]2(c3cc(C#CC4=CCCCC4)ccc31)[C@H](c1ccc(O)cc1)N1[C@H](c3ccccc3)[C@H](c3ccccc3)OC(=O)[C@H]1[C@@H]2C(=O)Nc1nc2ccccc2s1", "composite z-score": 1.21}
{"smiles": "CC(C)CNC(=O)[C@@H]1c2ccccc2C(=O)N(Cc2cc(F)cc(C(F)(F)F)c2)[C@H]1c1ccc(CO)cc1", "composite z-score": -0.694}
{"smiles": "C=C(C(=O)CC[C@H](OC(C)=O)c1cccc(OCCO)c1)C(C)C", "composite z-score": 1.98}
{"smiles": "O=C1O[C@@H](c2ccccc2)[C@@H](c2ccccc2)N2[C@@H](c3ccc(O)cc3)[C@]3(C(=O)Nc4ccc(C#CCCO)cc43)[C@@H](C(=O)NC[C@H](O)c3ccccc3)[C@H]12", "composite z-score": -0.588}
